# Data: PubChem BioAssay (Tox21)
# Active and inactive are the calls of the source. Entries that show only a call come without a potency. Unless noted, the call rests on the fitted dose curve; in most records, active means well fitted curve in the direction sought with a large enough effect in the repeat runs; inconclusive means weak or mixed curves; inactive means no such curve, though single readings can be large; an effect the other way counts as inactive or inconclusive.
# Tests used:
# [1] = qHTS assay for small molecule agonists of the p53 signaling pathway (AID 651631; calls by dose curve; further: nearly all actives have a fitted effect of over 15% in size; further: potency means the concentration at half of the fitted maximal effect)
# How it was run: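 HCT-116 cells carrying a beta-lactamase reporter under p53 response elements were dosed with compound for 16 h at 37 °C. LiveBLAzer B/G FRET substrate was then added for 2 h at room temperature, and fluorescence intensity was read to detect pathway agonism.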
# [2] = qHTS assay for small molecule agonists of the p53 signaling pathway - cell viability (AID 651633; calls by dose curve; further: nearly all actives have a fitted effect of over 30% in size; further: potency means the concentration at half of the fitted maximal effect)
# How it was run: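 p53RE-bla cells, seeded at 4,000 per well and rested 5 h at 37 C/5% CO2, received compounds in DMSO for 16 h at 37 C. CellTiter-Glo was then added, and luminescence was read after 30 min at room temperature to gauge cytotoxicity.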
# [3] = qHTS assay for small molecules that induce genotoxicity in human embryonic kidney cells expressing luciferase-tagged ATAD5 - cell viability (AID 651634; calls by dose curve; further: nearly all actives have a fitted effect of over 25% in size; further: potency means the concentration at half of the fitted maximal effect)
# How it was run: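 Seeding of 2,000 HEK293T ATAD5-luciferase cells per well preceded pin-tool compound transfer. Plates sat 15.5 hr at 37C under 5% CO2, then fluorescence was read after 30 min with CellTiter-Fluor.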
# [4] = qHTS assay for small molecule disruptors of the mitochondrial membrane potential - cell viability (AID 720634; calls by dose curve;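 further: human HepG2 liver cancer cells; nearly all actives have a fitted effect of over 20% in size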)
# How it was run: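 Measuring cytotoxicity alongside mitochondrial potential, the screen quantified ATP by luminescence in HepG2 cells after 1 hr compound incubation and a 30 min room-temperature CellTiter-Glo step.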
# [5] = qHTS assay for small molecule disruptors of the mitochondrial membrane potential (AID 720635); further: potency means the concentration at half of the fitted maximal effect
# How it was run: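 HepG2 cells (2,000/well) attached overnight at 37C, then took compound for 1 hr at 37C, 5% CO2. Mito-MPS dye was added for 30 min; fluorescence was read at 490/535 nm (monomers) and 540/590 nm (aggregates).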
# [6] = qHTS assay to test for compound auto fluorescence at 590 nm (red) in HepG2 cells (AID 720674)
# How it was run: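 Rose Bengal sodium served as the red fluorophore standard. HepG2 monolayers (overnight attachment, MEM with 10% FBS) were exposed to test compounds for 1 hr at 37 C and read at Ex 540/Em 590 nm.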
# [7] = qHTS assay to test for compound auto fluorescence at 535 nm (green) in HepG2 cells (AID 720675)
# [8] = qHTS assay to test for compound auto fluorescence at 460 nm (blue) in HEK293 cells (AID 720678)
# How it was run: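 Intrinsic compound fluorescence is recorded in live HEK293 cultures after overnight incubation at 37C, 5% CO2, using excitation 405 nm and emission 460 nm. Values are referenced to triamterene.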
# [9] = qHTS assay to test for compound auto fluorescence at 590 nm (red) in HEK293 cells (AID 720679)
# How it was run: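 Red autofluorescence, HEK293 cells: 2,000 cells/well; attach 4-5 hr 37C; add 23 nL cpd or DMSO; incubate o/n 37C 5% CO2; read Ex540/Em590; Rose Bengal sodium reference.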
# [10] = qHTS assay to test for compound auto fluorescence at 535 nm (green) in HEK293 cells (AID 720680)
# [11] = qHTS assay to test for compound auto fluorescence at 460 nm (blue) in HEK293 cell free culture (AID 720681)
# How it was run: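 Test compounds were pinned into cell-free culture medium (DMEM with 10% FBS) and fluorescence was read directly at Ex/Em 405/460 nm. Signals were expressed as fluorescence equivalents of triamterene, with DMSO vehicle as control.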
# [12] = qHTS assay to test for compound auto fluorescence at 535 nm (green) in HEK293 cell free culture (AID 720682)
# How it was run: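 Green-label autofluorescence (485 nm excitation, 535 nm emission) measured on compound added to cell-free culture medium (DMEM, 10% FBS). Output is expressed relative to fluorescein.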
# [13] = qHTS assay to test for compound auto fluorescence at 590 nm (red) in HepG2 cell free culture (AID 720684)
# How it was run: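 Measured in medium alone (MEM containing 10% FBS) following pintool addition of compound; emission at 590 nm with 540 nm excitation, referenced to Rose Bengal sodium.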
# [14] = qHTS assay to test for compound auto fluorescence at 460 nm (blue) in HepG2 cell free culture (AID 720685)
# How it was run: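 Compound (23 nL) or DMSO pinned into cell-free MEM with 10% FBS; blue fluorescence read at 405/460 nm excitation/emission, expressed as auto-fluorescence equivalency to triamterene.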
# [15] = qHTS assay to test for compound auto fluorescence at 535 nm (green) in HepG2 cell free culture (AID 720686)
# [16] = qHTS assay to test for compound auto fluorescence at 460 nm (blue) in HepG2 cells (AID 720687)
# How it was run: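 Cells (2,000/well in MEM with 10% FBS) attached overnight at 37 C, then were exposed to compound or DMSO for 1 hr at 37 C, 5% CO2. Fluorescence read at Ex/Em 405/460 nm, expressed as triamterene-equivalent signal.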
# [17] = biological target: Glucocorticoid receptor (Homo sapiens) (UniProt P04150); assay: qHTS assay to identify small molecule agonists of the glucocorticoid receptor (GR) signaling pathway (AID 720691; active means well fitted activation curve with a large enough effect in the signal ratio in the repeat runs, not every such curve was filed as active; inconclusive means weak or mixed curves, or effect the other way; inactive means no such curve, though single readings can be large or run the other way; the % refers to the signal ratio; further: potency means the concentration at half of the fitted maximal effect); settings: GR-bla HeLa, beta-lactamase reporter ratio, 18 h; activation: at 62.4 µM (top of the series)
# How it was run: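 Reporter read-out: fluorescence intensity following 2 h room-temperature LiveBLAzer B/G FRET substrate loading. Prior step: GR-bla HeLa cells held 4 h, then treated 18 h at 37 C.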
# [18] = biological target: Glucocorticoid receptor (Homo sapiens) (UniProt P04150); assay: qHTS assay to identify small molecule antagonists of the glucocorticoid receptor (GR) signaling pathway (AID 720692; active means well fitted inhibition curve with a large enough effect in the signal ratio in the repeat runs, not every such curve was filed as active; inconclusive means weak or mixed curves, or effect the other way; inactive means no such curve, though single readings can be large or run the other way; the % refers to the signal ratio)
# How it was run: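 Dexamethasone (5 nM final) stimulated a stably integrated GRE-beta-lactamase reporter in HeLa cells during 18 h co-incubation with compounds; signal was quantified as fluorescence intensity of B/G FRET substrate after 2 h.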
# [19] = qHTS assay for small molecules that induce genotoxicity in human embryonic kidney cells expressing luciferase-tagged ATAD5 (AID 651632); further: nearly all actives have a fitted effect of over 15% in size
# How it was run: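 Reporter cells (HEK293T) express luciferase-tagged ATAD5, a protein that accumulates after DNA damage. Treat 16 hr at 37C/5% CO2, add Amplite, wait 30 min at RT, and read luminescence.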
# [20] = qHTS assay to test for compound auto fluorescence at 590 nm (red) in HEK293 cell free culture (AID 720683)
# How it was run: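 Tox21 10K library compounds were pinned into cell-free DMEM with 10% FBS and fluorescence was read at excitation 540 nm. Activity is expressed as Rose Bengal sodium equivalency.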
# Chain of Glucocorticoid receptor (Homo sapiens) (P04150 whole entry, looked up): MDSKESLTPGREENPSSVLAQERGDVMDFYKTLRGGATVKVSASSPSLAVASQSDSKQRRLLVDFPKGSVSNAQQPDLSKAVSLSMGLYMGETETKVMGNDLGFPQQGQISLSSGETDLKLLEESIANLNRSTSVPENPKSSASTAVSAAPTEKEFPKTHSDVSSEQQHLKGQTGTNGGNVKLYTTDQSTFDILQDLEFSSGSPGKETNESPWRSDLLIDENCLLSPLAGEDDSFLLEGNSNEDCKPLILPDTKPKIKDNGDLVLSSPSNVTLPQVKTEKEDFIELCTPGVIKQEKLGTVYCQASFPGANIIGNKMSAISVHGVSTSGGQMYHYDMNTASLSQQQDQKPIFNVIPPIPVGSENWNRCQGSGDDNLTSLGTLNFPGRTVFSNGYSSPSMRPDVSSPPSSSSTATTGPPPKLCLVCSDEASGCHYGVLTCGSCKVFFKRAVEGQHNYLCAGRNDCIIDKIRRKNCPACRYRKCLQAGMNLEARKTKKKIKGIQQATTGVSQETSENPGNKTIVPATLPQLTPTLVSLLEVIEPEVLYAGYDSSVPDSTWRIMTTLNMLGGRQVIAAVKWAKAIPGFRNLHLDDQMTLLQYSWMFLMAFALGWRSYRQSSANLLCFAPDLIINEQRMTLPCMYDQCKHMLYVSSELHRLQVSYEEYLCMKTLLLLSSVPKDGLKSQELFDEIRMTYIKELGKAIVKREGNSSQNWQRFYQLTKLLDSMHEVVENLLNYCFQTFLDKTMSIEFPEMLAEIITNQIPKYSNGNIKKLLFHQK
Compound,Potency [1],Potency [2],Potency [3],Potency [4],Potency [5],Potency [6],Potency [7],Potency [8],Potency [9],Potency [10],Potency [11],Potency [12],Potency [13],outcome [14],Potency [15],outcome [16],Potency [17],Potency [18],Potency [19],Potency [20]
CCCC(=O)Nc1ncnc2c1ncn2[C@@H]1O[C@@H]2COP(=O)(O)O[C@H]2[C@H]1OC(=O)CCC,inactive,inactive,inactive,inactive,inactive,inactive,inactive,inactive,inactive,inactive,inactive,inactive,inactive,inactive,inactive,inactive,inactive,inactive,,
C=C1CC[C@H](O)CC1=C/C=C1\CCC[C@]2(C)[C@@H]([C@H](C)CCCC(C)(C)O)CC[C@@H]12,,11.9 µM (active),13.3 µM (active),inactive,5.31 µM (active),inactive,inactive,inactive,inactive,inactive,inactive,inactive,inactive,inactive,inactive,inactive,,,inactive,inactive
CC(=O)Oc1c(C)cc(OCC(O)CNC(C)C)c(C)c1C (stereo not given),inactive,,inactive,inactive,inactive,inactive,inactive,inactive,inactive,inactive,inactive,inactive,inactive,inactive,inactive,,21.3 µM (active),inactive,,inactive
CC(CCc1ccc(O)cc1)NCC(O)c1ccc(O)cc1 (stereo not given),,inactive,inactive,inactive,inactive,inactive,inactive,inactive,inactive,inactive,inactive,inactive,inactive,inactive,inactive,inactive,,,inactive,inactive
Cc1cc(Nc2ccccc2C(=O)O)ccc1Cl,15 µM (active),7.5 µM (active),inactive,inactive,11.9 µM (active),inactive,inactive,,inactive,inactive,inactive,inactive,inactive,inactive,inactive,inactive,inactive,inactive,,inactive
CC(=O)N[C@@H](C=O)[C@@H](O)[C@H](O)[C@H](O)CO,,inactive,inactive,inactive,inactive,inactive,inactive,inactive,inactive,inactive,inactive,inactive,inactive,inactive,inactive,inactive,,,inactive,inactive
C[C@@H]1C[C@H]2[C@@H]3CCC4=CC(=O)C=C[C@]4(C)[C@@]3(F)[C@@H](O)C[C@]2(C)[C@@]1(O)C(=O)COC(=O)c1cccc(S(=O)(=O)O)c1,inactive,inactive,inactive,inactive,,inactive,inactive,inactive,inactive,inactive,inactive,inactive,,inactive,inactive,inactive,0.338 µM [inconclusive] (active),,,inactive
CNC(=O)[C@H](Cc1c[nH]c2ccccc12)NC(=O)[C@@H](CC(=O)NO)CC(C)C,inactive,inactive,inactive,inactive,inactive,,inactive,inactive,inactive,inactive,inactive,inactive,inactive,inactive,inactive,inactive,15.1 µM (active),,,
CC(=O)OCC(=O)[C@@]12OC3(CCCC3)O[C@@H]1C[C@H]1[C@@H]3CCC4=CC(=O)C=C[C@]4(C)[C@@]3(F)[C@@H](O)C[C@@]12C,inactive,inactive,inactive,inactive,29.8 µM (active),inactive,inactive,inactive,,inactive,inactive,inactive,inactive,inactive,inactive,inactive,0.019 µM (active),,,inactive
Cc1ccc(C2(O)CCN(CCCC(=O)c3ccc(F)cc3)CC2)cc1,,inactive,inactive,inactive,inactive,inactive,inactive,inactive,inactive,inactive,inactive,inactive,inactive,inactive,inactive,inactive,,,inactive,inactive
CCCCC[C@H](O)/C=C/[C@@H]1[C@H]2C/C(=C/CCCC(=O)O)O[C@H]2C[C@H]1O,,inactive,inactive,inactive,inactive,inactive,inactive,inactive,inactive,inactive,inactive,inactive,inactive,inactive,inactive,inactive,,,inactive,inactive
COC(=O)CCC[N+](C)(C)C,,inactive,inactive,inactive,inactive,inactive,inactive,inactive,inactive,inactive,inactive,inactive,inactive,inactive,inactive,,,,inactive,inactive
OC[C@H]1OC([S-])[C@H](O)[C@@H](O)[C@@H]1O.[Au+] (stereo not given in full),,inactive,inactive,inactive,inactive,inactive,inactive,inactive,inactive,inactive,inactive,inactive,inactive,inactive,inactive,inactive,,,inactive,inactive
